Hits are enriched below; roughly 2.6% of the tested compounds scored in any of these assays.
Cruzain Triton = blocks cruzain activity in presence of Triton detergent; P25779; purified cruzain, Z-FR-AMC fluorescence, 0.01% Triton; Potency, µM, actives largely listed as inhibitors; 200,000 compounds, 0.43% hits; further: nearly all actives have a fitted effect of over 40% in size
Target sequence (P25779 123-467 limits assumed): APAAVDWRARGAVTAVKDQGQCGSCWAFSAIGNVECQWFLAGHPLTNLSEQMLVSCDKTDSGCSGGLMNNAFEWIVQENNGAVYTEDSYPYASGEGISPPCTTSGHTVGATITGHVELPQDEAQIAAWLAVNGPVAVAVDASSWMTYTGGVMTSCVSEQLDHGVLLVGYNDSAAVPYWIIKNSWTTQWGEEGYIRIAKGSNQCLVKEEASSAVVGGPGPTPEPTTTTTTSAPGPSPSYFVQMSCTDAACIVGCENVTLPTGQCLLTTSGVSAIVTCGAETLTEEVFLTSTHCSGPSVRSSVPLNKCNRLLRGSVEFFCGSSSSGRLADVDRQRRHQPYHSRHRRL
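Z-FR-AMC hydrolysis (2 uM substrate) by cruzain (1.5 nM) monitored kinetically at ex 360/em 450 nm after 15 min room-temperature compound exposure; 0.01% Triton X-100, pH 5.5, 5 mM DTT.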
Cruzain noTriton = cruzain (T. cruzi) inhibition without detergent. P25779. purified cruzain, Z-FR-AMC fluorescence, no detergent. Potency, µM, most hits filed as inhibitors. 200,000 compounds, 2.3% hits. AID 1476; further: nearly all actives have a fitted effect of over 40% in size
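Detergent-free condition (0.00005% Triton X-100) in acetate buffer pH 5.5 with DTT. 1.5 nM enzyme and compound were pre-mixed 15 min, then 2 uM Z-FR-AMC substrate added; reaction progress from fluorescence change between first and third reads (60 s).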
Large screens that a line does not name were inactive; ! = not active in a repeat. The call rests on the fitted dose curve; in most records, active means well fitted curve in the direction sought with a large enough effect; inconclusive means small, poorly fitted or top-dose-only effect, or another doubt; inactive means no such curve, though single readings can be large; an effect the other way counts as inactive or inconclusive.

Cc1ccc(OCCCCn2c(CCNC(=O)C(C)(C)C)nc3ccccc32)cc1	Cruzain noTriton inconclusive
COc1ccc(OC)c(-c2csc(NC(=O)CSc3ccccc3)n2)c1	none
Cc1ccc(C)c(CN2C(=O)C3CCCN3c3ccc(C#N)cc32)c1 (stereo not given)	Cruzain noTriton 15.8µM
CC(/C=N/NC(=O)Cc1cccs1)=C\c1ccccc1	none
O=C(c1cnccn1)N1CCC2(CCCN(Cc3nccs3)C2)CC1	none
COc1cccc(/C=N/NC(=O)CC2C(=O)NN=C2C)c1OC (stereo not given)	none
Cc1ccc(NC(=O)C2CC(=O)N/C(=N/N=C/c3ccco3)S2)cc1 (stereo not given)	Cruzain noTriton inconclusive
COc1cc(OC)cc(C(=O)NCC(=O)OCC(=O)c2cc(OC)ccc2OC)c1	none
CNc1oc(-c2ccc(Cl)cc2)nc1P(=O)(c1ccccc1)c1ccccc1	Cruzain Triton 12.6µM, Cruzain noTriton inconclusive
CNC(=O)[C@H]1O[C@@H](n2cnc3c(N)ncnc32)[C@H](O)[C@H]1O	none
O=C(O)CC[P+](c1ccccc1)(c1ccccc1)c1ccccc1	none
COc1cccc(-c2nc(NCc3ccccc3OC)c3ccccc3n2)c1	none
COCCn1nnnc1CN(Cc1cc2cc(OC)c(OC)cc2[nH]c1=O)C1CCCC1	none
Cc1cccc(C2=NN(c3ccccc3)[C@@H](C(=O)N3CCOC3=O)[C@@H]2c2ccc(F)cc2)c1	Cruzain noTriton inconclusive
CCc1ccc(CN(Cc2cn[nH]c2-c2ccc(OC)cc2)C(=O)Nc2ccc(C)c(F)c2)cc1	none
CCOC(=O)c1sc(Nc2nc3c(OC)cccc3s2)cc1C	none
Cc1ccc(S(=O)(=O)c2c(N)n(/N=C/c3ccco3)c3nc4ccccc4nc23)cc1C	Cruzain noTriton 15.8µM
FC(F)(F)c1cnc(-c2cnc3c(-c4ccc(Cl)cc4)cnn3c2)c(Cl)c1	Cruzain noTriton 10µM
COc1cc(NC(=O)COC(=O)CNC(=O)c2cc(C)cc(C)c2)c(C)cc1[N+](=O)[O-]	Cruzain Triton inconclusive
COc1ccc(-c2csc(/C(C#N)=C/Nc3ccc4c(c3)OCCO4)n2)cc1	Cruzain noTriton 13µM
O=C(COc1ccc(Br)cc1Br)NC(=S)Nc1cccc(CO)c1	Cruzain noTriton inconclusive
CC(=O)Nc1ccc(-c2c(C)cc3oc(=O)cc(-c4ccccc4)c3c2C)cc1	none
CN(C)c1ccc(/C=C2\SC(=S)N(Nc3ncc(C(F)(F)F)cc3Cl)C2=O)cc1	Cruzain noTriton 13µM
Cc1ccc(-c2c(C)cc3oc(=O)cc(-c4ccccc4)c3c2C)cc1	Cruzain noTriton inconclusive
COc1cccc(C2Nc3ccccc3-c3nnc(SCc4ccccc4)nc3O2)c1OC (stereo not given)	none
Cc1cccc(C2=NN(c3ccc(Br)cc3)[C@@H](C(=O)N3CCOC3=O)[C@@H]2C)c1	Cruzain noTriton 28.2µM
CC(=O)Oc1ccc(/C=C/C(=O)CC2OC(Oc3cc(OC(C)=O)c4c(c3)O[C@@H](c3ccc(OC(C)=O)cc3)CC4=O)C(OC(C)=O)C(OC(C)=O)C2OC(C)=O)cc1 (stereo not given in full)	none
C1CCC(C(C[C@@H]2CCCCN2)C2CCCCC2)CC1	none
O=C(Nc1nc(-c2ccccc2)cs1)C1c2ccccc2Oc2ccccc21	Cruzain noTriton 20µM
COc1ccccc1NC(=O)CCS(=O)(=O)c1cc2c3c(c1)CCN3C(=O)CC2	none
COc1ccc(-c2nn3c(=O)cc(CN4CCN(C(=O)Nc5ccc(C)c(Cl)c5)CC4)nc3s2)cc1	none
N#Cc1nc(-c2ccc(COc3ccccc3)o2)oc1NCc1ccccc1	none
N#Cc1ccsc1NC(=O)CSc1ncnc2ccccc12	Cruzain noTriton 16µM
CCOC(=O)c1ccc(-c2c(C)cc3oc(=O)cc(-c4ccccc4)c3c2C)cc1	Cruzain noTriton 4.47µM
COc1ccc2c(c1)O[C@H](c1ccc3c(c1)OCO3)[C@@H](OC(=O)NS(=O)(=O)c1ccc(C)cc1)C2=O	none
Cc1ccc(Nc2nc(-c3ccc(S(=O)(=O)N4CCCC4)cc3)cs2)cc1C	Cruzain noTriton 12.6µM
Cc1ccc(C)c(S(=O)(=O)ON2C(=O)c3ccccc3C2=O)c1	Cruzain Triton 12.6µM, Cruzain noTriton 10µM
COc1ccc(NS(=O)(=O)c2cc(NC(=O)/C=C/c3cc(OC)ccc3OC)ccc2N2CCCCC2)cc1	Cruzain noTriton 6.3µM
CCOP(=O)(OCC)c1nc(-c2ccc(C)cc2)oc1NCc1ccccc1	Cruzain noTriton inconclusive
CCC1CCc2c(sc(NC(=O)C3c4ccccc4Oc4ccccc43)c2C(=O)OC)C1 (stereo not given)	Cruzain noTriton 3.98µM
COc1ccc(NS(=O)(=O)c2cccc(-c3nnc4n3CCCCC4)c2)cc1	none
COc1ccc2[nH]cc(CCNc3ccnc(-c4ccccc4Cl)n3)c2c1	none
COc1ccc(Nc2cc(C(=O)NCCCN(C)Cc3ccccc3)c3ccccc3n2)cc1OC	none
CC(OC(=O)CNC(=O)c1ccccc1F)C(=O)Nc1nc(-c2ccccc2)cs1 (stereo not given)	Cruzain Triton 7.94µM, Cruzain noTriton 7.94µM
O=C1OCCN1C(=O)[C@H]1[C@H](c2ccc([N+](=O)[O-])cc2)C(c2ccccc2)=NN1c1ccccc1	Cruzain noTriton inconclusive
CC1CN=C(Nc2cccc3ccccc23)S1 (stereo not given)	none
CCN1CCc2c(sc(NC(=O)c3ccc(S(=O)(=O)N4CCCC(C)C4)cc3)c2C(=O)OC)C1 (stereo not given)	none
COc1ccc(CNC(=O)/C(C#N)=C2\N=C(NC(=O)c3cccs3)c3ccccc32)cc1	Cruzain noTriton 25µM
Cc1cc(/C=C2/NC(=O)N(Cc3ccccc3F)C2=O)c(C)n1C(C)C	Cruzain noTriton 25.1µM
CCOC(=O)c1c(NC(C)=O)sc2c(O)cccc12	none
CC(C)=C1CCC(C)CC1=O (stereo not given)	none
Cc1ccccc1-c1ccc(C(=O)NCc2ccccc2)o1	none
CCSc1nnc(NC(=O)c2cc3c(s2)CCCC3)s1	Cruzain noTriton 7.94µM
CCN(CC)c1ccc(C(=O)N2CCc3c([nH]c4ccccc34)C2c2ccc(F)cc2)cc1 (stereo not given)	Cruzain noTriton 15.8µM
COc1ccc2c(c1)C(=O)[C@H](OC(=O)Nc1cc(OC)c(OC)c(OC)c1)[C@@H](c1ccc(OC)c(Br)c1)O2	none
COc1cccc(CNC(=O)Cn2c(=O)ccc3cc(S(=O)(=O)N4CCCC4)ccc32)c1	none
CCOC(=O)c1ccc(NC(=O)CCn2c(=O)c3cccn3c3cccnc32)cc1	none
O=C(Nc1cccc(F)c1)N1CCCC2(CCN(C(=O)c3cc(C(F)(F)F)cc(C(F)(F)F)c3)CC2)C1	Cruzain noTriton inconclusive
O=c1oc(-c2ccco2)nc2ccccc12	none
CC(=O)OC[C@@]1(O)C[C@@]23CC[C@@H]4c5ccoc5CC[C@@]4(C)[C@@H]2CCC1C3	Cruzain noTriton inconclusive
C[C@@H]1CC[C@@H]2N(C1)C[C@H]1[C@@](O)([C@H](O)C[C@]3(O)[C@H]4CC[C@H]5[C@]6(O)O[C@]4(C[C@]13O)[C@@]5(C)CC[C@@H]6O)[C@@]2(C)O	none
c1ccc(Nc2nc(N3CCCC3)nc(N3CCCC3)n2)cc1	none
C[C@@H]1C(c2ccccc2)=NN(c2ccc(Br)cc2)[C@H]1C(=O)N1CCOC1=O	Cruzain noTriton inconclusive
O=S(=O)(Cc1ccccc1)N1CCn2c(nc3ccccc32)C1	none
CCNc1ccc(C(=O)OCC(=O)c2cc(C)n(Cc3ccc4c(c3)OCO4)c2C)cc1[N+](=O)[O-]	Cruzain noTriton 15.8µM
COc1ccc(C(=O)COC(=O)C(Cc2c[nH]c3ccccc23)NC(=O)c2ccc(C(C)(C)C)cc2)cc1 (stereo not given)	Cruzain noTriton 13µM
COc1ccc(/C=N/Nc2nnc(-c3ncc[nH]3)c3ccccc23)cc1	none
CCc1nnc(NC(=O)c2ccc(S(=O)(=O)N3CCCCCC3)cc2)s1	Cruzain noTriton 13µM
Cc1ccc2c(c1)N(C(=O)N1CCC(C(=O)NCCC3=CCCCC3)CC1)CC(C)O2 (stereo not given)	none

Assay outcomes deposited in PubChem BioAssay by National Center for Advancing Translational Sciences (NCATS).
